Assay outcomes (PubChem BioAssay)
Sampled rows, rich in hits. Any-hit rate of the full collection: about 2.9%.
MITF TRPM1 inh – MITF TRPM1 promoter inhibition in SK-MEL-5 cells; SK-MEL-5 TRPM1 promoter luciferase, 24 h; inhibition, % at 12.5 µM; actives 0.83% (n = 330,000);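 active = mean inhibition across replicates of 60% or more, whatever share of single replicates reaches that level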
CF NFkB inh – inhibitors of cystic fibrosis induced NF-kB; KKLEB NF-kB-GFP reporter, PAF-induced, GFP fluorescence overnight; AID 588850; actives 0.86% (n = 360,000); inhibition, % at 5 µM;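 active = at least 50% inhibition at 5 µM, scaled per plate between neutral and stimulator controls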;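 note: PAF is a Pseudomonas aeruginosa culture filtrate used as stimulus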
Peg3 prom inh – reduces Peg3 promoter-driven luciferase expression in HeLa; HeLa PEG-Prom luciferase reporter, luminescence, overnight; inhibition, % at 20 µM; actives 1.7% (n = 360,000); AID 588405;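 active = inhibition of at least 50% at 20 µM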
KKLEB cytotox – CF airway cell cytotoxicity counter-screen | actives 0.36% (n = 360,000) | KKLEB CF airway cells viability, ATPlite luminescence, overnight; active compounds read low; cells stimulated with P. aeruginosa culture filtrate | activity change (cytotoxicity), % at 5 µM;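 active = corrected activity change at or below -50% at 5 µM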
LMP1 NFkB inh – inhibitors of Epstein-Barr LMP1-induced NF-kappaB reporter | LMP1-induced NF-kappaB luciferase reporter cells, luminescence | inhibition, % at 12.5 µM | actives 0.69% (n = 350,000) | AID 504558; in the data active = inhibition above about 41%
Shn3 inh set2 – Schnurri-3 reporter inhibition in Clone20 osteoblasts. AID 588674. inhibition, % at 12.5 µM. Clone20 osteoblast Shn3 3'UTR firefly luciferase, 24 h. actives 0.52% (n = 360,000);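 active = mean inhibition of at least 75% with every replicate also reaching 75%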
A number is an active result; . = inactive; ? = inconclusive; / = no result shown.

SMILES	MITF TRPM1 inh	CF NFkB inh	Peg3 prom inh	KKLEB cytotox	LMP1 NFkB inh	Shn3 inh set2
CC1=NN(c2ccccc2)C(=O)C1/C=C1\C(=O)NC(=O)N(c2cc(C)cc(C)c2)C1=O (stereo unspecified)	.	.	.	.	.	.
COC(=O)[C@]12OC[C@]34C([C@@H](O)[C@@H]1O)[C@]1(C)CC(=O)C(O)=C(C)[C@@H]1C[C@H]3OC(=O)[C@H](O)[C@@H]24 (stereo partly specified)	71	.	.	.	.	.
CCCN1CCc2cc(O)cc3c2[C@H]1Cc1ccc(O)c(O)c1-3	.	.	.	.	.	.
CC(=O)OCC12CC(OC(=O)CC(C)C)C(C)=CC1OC1C(O)C(OC(C)=O)C2(C)C12CO2 (stereo unspecified)	87	93	97	-63	88	93
CC(=O)O[C@H]1CC[C@@]2(C)C(=CC(=O)C3C2CC[C@@]2(C)C3C[C@H](OC(C)=O)[C@@H]2OC(C)=O)C1 (stereo partly specified)	.	.	.	.	.	.
COc1ccc(O)c2c(=O)c3c(OC)cc4c(c3oc12)C1C=COC1O4 (stereo unspecified)	.	.	.	.	64	.
CC(=O)O[C@H]1CCC2C3CC[C@H]4[C@@H](O)[C@H](O)CC[C@]4(C)C3CC[C@@]21C (stereo partly specified)	.	.	.	.	.	96.2
O=C(CCc1ccccc1)N1Cc2cc(N3CCCCC3)ccc2-n2nncc2C1	/	.	.	.	/	.
O=C(NC(=S)N1CC1)c1ccccc1	/	.	.	.	.	.
CCOC(=O)c1ccc(-[n+]2c(-c3ccccc3)cc(-c3ccccc3)cc2-c2ccccc2)cc1	77	/	/	/	.	/
O=C(NCC1=C(c2ccc3ccccc3c2)C[C@@H]2CC[C@H]1N2Cc1ccco1)c1ccc([N+](=O)[O-])cc1	/	.	.	.	.	.
O=C1CC23c4ccccc4N4C(=O)CC5OCC=C6CN1C2CC6C5C43 (stereo unspecified)	.	.	.	.	.	.
Cc1ccc(S(=O)(=O)N2Cc3cc(N4CCOCC4)ccc3-n3nncc3C2)cc1	/	.	.	.	/	.
CC1C(=O)CC2(C(C)C)CC12 (stereo unspecified)	/	.	.	.	/	.
COC(=O)C1=C(c2ccc3ccccc3c2)C[C@@H]2CC[C@H]1N2C	.	.	.	.	.	.
CCCCCC[N+](=O)[O-]	.	.	.	.	.	.
O=C1NC(=O)N(C2CCCCC2)C(=O)C1C1c2ccccc2C(=O)N1Cc1ccccc1 (stereo unspecified)	.	.	.	.	78	.
Cc1ccc(-c2cc(-c3ccccc3)cc(-c3ccccc3)[n+]2-c2ccccc2)cc1	103.3	.	99.5	.	.	97.8
Cc1ccc(-c2cc(-c3ccc(C)cc3)[n+](-c3ccc(C(=O)[O-])cc3)c(-c3ccc(C)cc3)c2)cc1	.	.	.	.	.	.
COC(=O)C1=C(C(=O)OC)C2OC1c1cc3ccccc3cc12	112.1	.	95.0	.	.	95.2
CC(=O)O[C@@H]1/C=C/[C@](C)(O)C[C@@H](C)C/C=C/[C@H]2[C@@H]3O[C@]3(C)[C@@H](C)[C@H]3[C@H](Cc4ccccc4)NC(=O)[C@@]312	/	54.9	.	-53.4	/	.
O=C(O)CCCc1ccc(N(CCCl)CCCl)cc1	.	.	.	.	.	.
COc1ccc2nc3c(C)n(C)ccc-3c2c1	.	.	.	.	.	.
C=C1C(=O)OC2CCN3CC=C(COC(=O)C(C)(O)C4(CO4)C1C)C23 (stereo unspecified)	/	.	.	.	/	.
C[C@H](CO)N1C[C@H](C)[C@@H](CN(C)C(=O)Oc2ccc3ccccc3c2)OCc2cn(nn2)CCCC1=O	/	.	.	.	.	.
SMILES	MITF TRPM1 inh	CF NFkB inh	Peg3 prom inh	KKLEB cytotox	LMP1 NFkB inh	Shn3 inh set2
O=C1NC(=O)N(c2ccccc2)C(=O)/C1=C\C=C\c1ccccc1	74	.	61	.	.	.
COc1ccc(C(c2nnnn2-c2c(C)cccc2C)N2CCC3(CC2)C(=O)NCN3c2ccccc2)cc1 (stereo unspecified)	/	.	.	.	/	.
C[C@]12CCC3C(CC[C@H]4C[C@H](O)CC[C@]34C)C1C[C@@H](CCCCl)[C@@H]2O (stereo partly specified)	/	.	.	.	/	.
COC(=O)C1=C(c2ccc(F)cc2OCc2ccccc2)C[C@@H]2CC[C@H]1N2C(=O)NCc1ccc(C(F)(F)F)cc1	.	.	.	.	.	93
CCOc1ccc(Cl)cc1CNCCc1ccccc1F	.	.	73.7	.	.	.
CCCCCCCCCCCCCCCC[N+](C)(C)C	.	75	95	.	.	94
Clc1cccc(N2Cc3cc(-c4ccccc4)ccc3-n3nncc3C2)c1	/	.	101.1	.	/	.
CC(C)CN1Cc2ccccc2-n2nncc2C1	/	.	.	.	.	.
O=C1NC2C(O)C(O)C(O)C(O)C2c2cc3c(c(O)c21)OCO3 (stereo unspecified)	72.1	86.1	99.1	.	92.1	87.4
CCc1ccc(N2C(=O)NC(=O)/C(=C\C=C\c3ccco3)C2=O)cc1	102	.	91	.	.	.
CCCCn1nnnc1C(CCSC)N1CCC2(CC1)C(=O)NCN2c1ccccc1 (stereo unspecified)	/	.	.	.	/	.
CC1CC(C)CC(C)C(O)C(C#N)=CC=CCC(C2CCCC2C(=O)O)OC(=O)CC(O)C(C)C1 (stereo unspecified)	92	86	51	.	?	97
ClCCN(CCCl)c1ccc(-n2cnc3c(Cl)ncnc32)cc1	84	.	104	.	.	.
C[N+]1(C)C2CCC1CC(OC(=O)C(CO)c1ccccc1)C2 (stereo unspecified)	.	.	.	.	.	.
COc1ccc(CCNCc2ccccc2F)cc1OC	.	.	.	.	.	.
NC(Cc1ccccc1)c1nn[nH]n1 (stereo unspecified)	.	.	.	.	.	.
NC(=O)c1ccc(N)nc1	.	78	.	-91	.	.
CC(C)(C)C1(CCO)C(=O)NC(=S)NC1=O	.	.	.	.	.	.
O=[N+]([O-])c1ccc(N2CCOCC2)c2c1no[n+]2[O-]	/	84.5	96.1	-91.7	.	.
c1ccc2c(c1)CN(Cc1ccc3c(c1)OCO3)Cc1cnnn1-2	/	.	.	.	.	.
